What all share (test): DAPPL (digital affinity profiling via proximity ligation, sequencing); 10 mM Tris-HCl pH 7.5, 50 mM NaCl, 1 mM DTT, 4% glycerol, room temperature, 30 min; GST-TFs on glutathione beads, 16-mer random dsDNA library, 0.1% formaldehyde crosslink after washing; high values mean tight binding
What all share (conditions): protein: recombinant; tags: N-terminal GST; dsDNA, one strand shown

Test [1] concerns the target T1, FLI1 (Homo sapiens, UniProt Q01543 1-452).
T1 sequence: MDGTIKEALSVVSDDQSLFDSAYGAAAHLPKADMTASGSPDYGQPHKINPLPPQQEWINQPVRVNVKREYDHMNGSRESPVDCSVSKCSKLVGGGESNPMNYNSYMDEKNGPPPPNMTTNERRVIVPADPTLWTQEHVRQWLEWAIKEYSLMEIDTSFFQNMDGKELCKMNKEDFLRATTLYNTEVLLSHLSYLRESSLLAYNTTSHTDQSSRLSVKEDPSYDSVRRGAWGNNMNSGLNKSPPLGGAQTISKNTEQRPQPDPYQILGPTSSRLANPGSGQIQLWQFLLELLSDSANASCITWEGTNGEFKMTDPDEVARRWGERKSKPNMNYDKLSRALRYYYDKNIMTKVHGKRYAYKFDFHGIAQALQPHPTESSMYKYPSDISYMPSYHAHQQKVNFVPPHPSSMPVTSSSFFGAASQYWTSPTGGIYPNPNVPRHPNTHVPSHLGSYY
The procedure, abridged:
(§1)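 In yeast, human transcription factors were expressed with a GST fusion, then pulled down on glutathione beads and given DNA barcodes. Pooled with a tag-only sample, they were exposed to 200 nmole of a 16-mer random double-stranded DNA library (Tris/NaCl/DTT/glycerol buffer, room temperature, 30 min), washed, crosslinked with 0.1% formaldehyde, proximity-ligated using BsaI/T4 ligase for 1 h at 37 °C, PCR-amplified and read on an Illumina NextSeq500. Each hexamer's frequency of reads for a factor, divided by the matching frequency for the tag-only sample, gives the binding signal.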

Test [2] deals with T2, ELK1 (Homo sapiens, UniProt P19419 1-428).
T2 sequence: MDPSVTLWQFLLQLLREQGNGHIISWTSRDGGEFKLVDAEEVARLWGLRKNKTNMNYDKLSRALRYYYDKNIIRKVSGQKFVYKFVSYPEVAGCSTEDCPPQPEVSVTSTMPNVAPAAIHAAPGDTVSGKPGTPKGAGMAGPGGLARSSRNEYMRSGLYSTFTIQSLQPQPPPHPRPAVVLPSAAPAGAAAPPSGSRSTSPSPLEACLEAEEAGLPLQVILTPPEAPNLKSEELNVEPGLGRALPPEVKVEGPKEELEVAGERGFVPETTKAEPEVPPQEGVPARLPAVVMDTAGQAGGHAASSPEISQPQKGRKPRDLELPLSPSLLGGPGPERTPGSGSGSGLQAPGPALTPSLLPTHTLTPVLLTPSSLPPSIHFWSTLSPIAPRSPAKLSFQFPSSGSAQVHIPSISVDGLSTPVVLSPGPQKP
In outline:
as §1

Test [3] concerns the target T3, GABPA (Homo sapiens, UniProt Q06546 1-454).
T3 sequence: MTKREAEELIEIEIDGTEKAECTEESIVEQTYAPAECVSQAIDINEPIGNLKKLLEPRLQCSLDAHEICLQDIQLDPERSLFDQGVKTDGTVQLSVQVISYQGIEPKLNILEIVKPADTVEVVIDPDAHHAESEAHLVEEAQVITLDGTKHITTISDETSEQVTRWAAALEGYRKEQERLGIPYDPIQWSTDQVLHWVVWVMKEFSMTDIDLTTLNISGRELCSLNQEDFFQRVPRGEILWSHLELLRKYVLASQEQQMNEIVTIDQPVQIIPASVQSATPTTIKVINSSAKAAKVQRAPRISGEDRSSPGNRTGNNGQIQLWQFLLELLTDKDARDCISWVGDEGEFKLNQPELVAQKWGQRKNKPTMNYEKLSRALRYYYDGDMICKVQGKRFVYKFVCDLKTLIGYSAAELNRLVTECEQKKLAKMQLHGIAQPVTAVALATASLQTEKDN
In outline:
as §1

In test [4] the target is T4, ERG (Homo sapiens, UniProt P11308 1-479).
T4 sequence: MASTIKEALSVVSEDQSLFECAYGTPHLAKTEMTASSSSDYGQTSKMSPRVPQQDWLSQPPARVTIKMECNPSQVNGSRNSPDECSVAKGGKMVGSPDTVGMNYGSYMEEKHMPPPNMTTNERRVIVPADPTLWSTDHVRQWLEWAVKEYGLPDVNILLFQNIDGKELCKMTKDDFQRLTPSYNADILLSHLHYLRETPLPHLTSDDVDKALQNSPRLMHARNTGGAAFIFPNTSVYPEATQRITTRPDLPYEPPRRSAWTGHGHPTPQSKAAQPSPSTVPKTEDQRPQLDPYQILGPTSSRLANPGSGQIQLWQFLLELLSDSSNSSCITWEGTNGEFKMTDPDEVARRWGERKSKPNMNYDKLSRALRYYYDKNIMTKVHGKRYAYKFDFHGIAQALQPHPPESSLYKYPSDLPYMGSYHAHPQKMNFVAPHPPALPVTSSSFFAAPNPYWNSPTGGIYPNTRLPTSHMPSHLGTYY
The procedure, abridged:
as §1

Test [5] has as its target ELF1 (Homo sapiens, UniProt P32519 1-619). The procedure, abridged:
as §1

For test [6], the target named is T5, EHF (Homo sapiens, UniProt Q9NZC4 1-300).
T5 sequence: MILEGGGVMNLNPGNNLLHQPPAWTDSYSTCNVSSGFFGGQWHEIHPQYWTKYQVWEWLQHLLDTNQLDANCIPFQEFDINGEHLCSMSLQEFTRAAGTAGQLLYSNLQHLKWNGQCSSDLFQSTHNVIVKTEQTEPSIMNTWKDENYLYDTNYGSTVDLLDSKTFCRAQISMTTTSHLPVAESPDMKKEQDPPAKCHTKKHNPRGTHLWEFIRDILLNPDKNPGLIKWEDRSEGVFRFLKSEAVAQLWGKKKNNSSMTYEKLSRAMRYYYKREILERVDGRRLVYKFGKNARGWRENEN
The procedure, abridged:
as §1

Test [7] has as its target SPI1 (Homo sapiens, UniProt P17947 1-270). The procedure, abridged:
as §1

The target in test [8] is SPIB (Homo sapiens, UniProt Q01892 1-262). The procedure, abridged:
as §1

Test [9] addresses T6, ELK3 (Homo sapiens, UniProt P41970 1-407).
T6 sequence: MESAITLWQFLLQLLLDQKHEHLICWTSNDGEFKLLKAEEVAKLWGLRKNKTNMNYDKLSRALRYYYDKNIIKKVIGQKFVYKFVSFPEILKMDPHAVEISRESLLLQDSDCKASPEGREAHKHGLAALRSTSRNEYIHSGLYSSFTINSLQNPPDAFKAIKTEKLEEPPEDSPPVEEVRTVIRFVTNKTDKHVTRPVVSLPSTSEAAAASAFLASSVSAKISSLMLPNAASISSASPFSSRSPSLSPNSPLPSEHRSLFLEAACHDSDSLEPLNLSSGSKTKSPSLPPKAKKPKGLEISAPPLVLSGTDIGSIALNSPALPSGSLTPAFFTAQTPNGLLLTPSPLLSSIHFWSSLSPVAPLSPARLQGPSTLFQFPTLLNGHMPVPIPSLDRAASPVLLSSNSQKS
In outline: as §1

Chain of SPIB (Q01892 whole entry): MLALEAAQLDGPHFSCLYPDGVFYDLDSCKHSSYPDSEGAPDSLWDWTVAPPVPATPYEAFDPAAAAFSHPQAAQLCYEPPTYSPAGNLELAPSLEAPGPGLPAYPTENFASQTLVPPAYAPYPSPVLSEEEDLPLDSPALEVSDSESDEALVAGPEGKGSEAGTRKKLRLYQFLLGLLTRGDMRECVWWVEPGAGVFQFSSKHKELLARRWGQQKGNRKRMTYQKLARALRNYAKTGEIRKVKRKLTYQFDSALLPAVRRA
Chain of ELF1 (P32519 whole entry): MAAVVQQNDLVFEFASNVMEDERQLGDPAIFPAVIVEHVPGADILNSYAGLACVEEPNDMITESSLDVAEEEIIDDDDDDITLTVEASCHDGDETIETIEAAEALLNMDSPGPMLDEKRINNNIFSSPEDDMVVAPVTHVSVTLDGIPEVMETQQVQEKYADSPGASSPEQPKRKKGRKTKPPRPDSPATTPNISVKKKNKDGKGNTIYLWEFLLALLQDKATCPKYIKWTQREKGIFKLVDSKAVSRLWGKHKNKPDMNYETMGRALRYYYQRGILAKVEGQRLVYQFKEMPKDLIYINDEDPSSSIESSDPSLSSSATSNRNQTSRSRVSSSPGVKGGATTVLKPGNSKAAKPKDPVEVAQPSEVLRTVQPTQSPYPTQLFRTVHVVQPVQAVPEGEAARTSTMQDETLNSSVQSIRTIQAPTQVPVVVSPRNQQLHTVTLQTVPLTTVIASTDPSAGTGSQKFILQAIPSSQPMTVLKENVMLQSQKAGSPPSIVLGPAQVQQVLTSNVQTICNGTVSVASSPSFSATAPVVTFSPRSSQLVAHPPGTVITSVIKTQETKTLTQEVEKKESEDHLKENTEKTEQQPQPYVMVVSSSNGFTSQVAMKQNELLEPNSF

As for TGTTCC, the binding signal is 1.69 fold enrichment (6-mer frequency, TF over GST control) in test [1]; 1.61 fold enrichment (6-mer frequency, TF over GST control) in test [2]; 1.74 fold enrichment (6-mer frequency, TF over GST control) in test [3]; 1.68 fold enrichment (6-mer frequency, TF over GST control) in [4]; 1.66 fold enrichment (6-mer frequency, TF over GST control) in test [5]; 1.83 fold enrichment (6-mer frequency, TF over GST control) in test [6]. Besides, the binding signal in [7] was 1.81 fold enrichment (6-mer frequency, TF over GST control); in test [8] it was 1.8 fold enrichment (6-mer frequency, TF over GST control); in test [9], 1.5 fold enrichment (6-mer frequency, TF over GST control).
As for TTCCTG, the binding signal in test [1] was 2.3 fold enrichment (6-mer frequency, TF over GST control); in test [2], 2.3 fold enrichment (6-mer frequency, TF over GST control); in [3], 2.17 fold enrichment (6-mer frequency, TF over GST control); in test [4], 2.59 fold enrichment (6-mer frequency, TF over GST control); in [5], 2.22 fold enrichment (6-mer frequency, TF over GST control); in test [6], 2.23 fold enrichment (6-mer frequency, TF over GST control). The binding signal in test [7] was 2.64 fold enrichment (6-mer frequency, TF over GST control); in test [8], 2.36 fold enrichment (6-mer frequency, TF over GST control); in [9], 2.28 fold enrichment (6-mer frequency, TF over GST control).
CCGTTT: the binding signal in [1] was 1.47 fold enrichment (6-mer frequency, TF over GST control); in [2], 1.36 fold enrichment (6-mer frequency, TF over GST control); in test [3] it was 1.33 fold enrichment (6-mer frequency, TF over GST control); in [4] it was 1.57 fold enrichment (6-mer frequency, TF over GST control); in test [5], 1.29 fold enrichment (6-mer frequency, TF over GST control); in test [6] it was 1.33 fold enrichment (6-mer frequency, TF over GST control). Moreover, the binding signal in test [7] is 1.56 fold enrichment (6-mer frequency, TF over GST control); in test [8], 1.39 fold enrichment (6-mer frequency, TF over GST control); in [9], 1.35 fold enrichment (6-mer frequency, TF over GST control).
CTGTTC: the binding signal was 1.47 fold enrichment (6-mer frequency, TF over GST control) in [1]; 1.42 fold enrichment (6-mer frequency, TF over GST control) in test [2]; 1.38 fold enrichment (6-mer frequency, TF over GST control) in test [3]; 1.39 fold enrichment (6-mer frequency, TF over GST control) in [4]; 1.38 fold enrichment (6-mer frequency, TF over GST control) in [5]; 1.47 fold enrichment (6-mer frequency, TF over GST control) in test [6]. Moreover, the binding signal was 1.42 fold enrichment (6-mer frequency, TF over GST control) in test [7]; 1.39 fold enrichment (6-mer frequency, TF over GST control) in test [8]; 1.47 fold enrichment (6-mer frequency, TF over GST control) in test [9].
Consider TAATCA, for which the binding signal was 1.17 fold enrichment (6-mer frequency, TF over GST control) in test [1]; 1.14 fold enrichment (6-mer frequency, TF over GST control) in [2]; 1.25 fold enrichment (6-mer frequency, TF over GST control) in test [3]; 1.07 fold enrichment (6-mer frequency, TF over GST control) in [4]; 1.16 fold enrichment (6-mer frequency, TF over GST control) in test [5]; 1.08 fold enrichment (6-mer frequency, TF over GST control) in [6]. Besides, the binding signal is 1.07 fold enrichment (6-mer frequency, TF over GST control) in [7]; 1.16 fold enrichment (6-mer frequency, TF over GST control) in test [8]; 1.09 fold enrichment (6-mer frequency, TF over GST control) in test [9].
With CTTCAA, the binding signal in [1] is 1.44 fold enrichment (6-mer frequency, TF over GST control); in test [2] it was 1.35 fold enrichment (6-mer frequency, TF over GST control); in test [3], 1.35 fold enrichment (6-mer frequency, TF over GST control); in test [4] it was 1.28 fold enrichment (6-mer frequency, TF over GST control); in test [5], 1.4 fold enrichment (6-mer frequency, TF over GST control); in test [6], 1.26 fold enrichment (6-mer frequency, TF over GST control). In addition, the binding signal in [7] was 1.27 fold enrichment (6-mer frequency, TF over GST control); in test [8] it was 1.4 fold enrichment (6-mer frequency, TF over GST control); in test [9], 1.13 fold enrichment (6-mer frequency, TF over GST control).
For the sequence AACATA, the binding signal in test [1] was 1.23 fold enrichment (6-mer frequency, TF over GST control); in [2] it was 1.26 fold enrichment (6-mer frequency, TF over GST control); in test [3], 1.29 fold enrichment (6-mer frequency, TF over GST control); in test [4], 1.26 fold enrichment (6-mer frequency, TF over GST control); in test [5], 1.28 fold enrichment (6-mer frequency, TF over GST control); in [6] it was 1.31 fold enrichment (6-mer frequency, TF over GST control). Moreover, the binding signal in test [7] was 1.21 fold enrichment (6-mer frequency, TF over GST control); in test [8], 1.22 fold enrichment (6-mer frequency, TF over GST control); in test [9], 1.25 fold enrichment (6-mer frequency, TF over GST control).

(Values after article PMC7862700, “An all-to-all approach to the identification of sequence-specific readers for epigenetic DNA modifications on cytosine”.)
